ChEMBL document CHEMBL3988442, “University of Dundee, Small-Polar-MMV Screening Library” (2021)

What follows are compounds tested against T1, Aspartate--tRNA(Asp/Asn) ligase (Mycobacterium tuberculosis (strain ATCC 25618 / H37Rv)) (UniProt P9WFW3) (assay: Assay for Asp RNA synthetase-1 from Mycobacterium tuberculosis). Settings: 30 µM.
T1 sequence (whole entry): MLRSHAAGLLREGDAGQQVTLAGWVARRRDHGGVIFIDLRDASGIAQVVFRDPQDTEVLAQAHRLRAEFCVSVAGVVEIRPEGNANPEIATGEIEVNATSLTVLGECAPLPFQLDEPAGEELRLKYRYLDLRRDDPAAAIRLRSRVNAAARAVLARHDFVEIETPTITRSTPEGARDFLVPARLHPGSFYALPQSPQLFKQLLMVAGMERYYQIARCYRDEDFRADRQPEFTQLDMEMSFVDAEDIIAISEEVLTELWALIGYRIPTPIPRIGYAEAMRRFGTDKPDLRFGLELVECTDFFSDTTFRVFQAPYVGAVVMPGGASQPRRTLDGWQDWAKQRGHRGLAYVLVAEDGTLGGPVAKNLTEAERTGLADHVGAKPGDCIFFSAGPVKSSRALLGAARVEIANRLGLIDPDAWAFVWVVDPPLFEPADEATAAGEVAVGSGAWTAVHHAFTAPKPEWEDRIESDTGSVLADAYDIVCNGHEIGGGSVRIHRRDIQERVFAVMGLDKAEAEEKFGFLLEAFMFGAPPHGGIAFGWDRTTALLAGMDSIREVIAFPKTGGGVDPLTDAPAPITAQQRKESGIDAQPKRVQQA
Type: functional
Design: scale not given: in the data most compounds retested in dose-response had high values
CCc1cccc(OCC(=O)N2CCCC(n3cncn3)C2)c1 (stereo not given) gave a Percent Effect of -0.88%. Cc1[nH]/c(=N\C(=O)c2csc(NCC(C)C)n2)sc1C showed a Percent Effect of 0.43%. With O=C(CN1CCc2cncnc2C1)NCCOc1ccccc1 the Percent Effect was 0.955%. With CCOc1ccc(-c2ccnc(CC)n2)cc1C(=O)O the Percent Effect was -3.09%. With CCc1nnsc1C(=O)NCCn1nc2ccccn2c1=O the Percent Effect was -6.91%. Work on Cc1ccc(CN2CCn3cc(CN(C)Cc4ccco4)nc3C2)o1 yielded a Percent Effect of 1.01%. In the case of CN(Cc1nnc2n1CCC2)C(=O)Cc1ccc2c(c1)OCCO2, the Percent Effect is reported as 4.23%. Work on CCOCC(O)CN1CCN(C(=O)c2cc(F)ccc2C)CC1 (stereo not given) yielded a Percent Effect of -0.759%. CCC(=O)N1CCCC1c1nccnc1Nc1nc(C)cc(C)n1 (stereo not given) showed a Percent Effect of 4.25%. Work on CC(=O)N1CCNCC1c1cccc(C(=O)N(C)C)c1 (stereo not given) yielded a Percent Effect of -4.15%. CCc1cc(C(=O)N2CCC(Nc3ccc(C)nn3)CC2)sc1C gave a Percent Effect of -2.1%. With CCC(CC)C(CNC(=O)Nc1ccc(C)cc1)N1CCOCC1 (stereo not given) the Percent Effect was -1.91%. Work on O=c1c2ccccc2nc2n1C(CSc1ccc(Cl)cc1Cl)CN2 (stereo not given) yielded a Percent Effect of 4.53%. CN1CCOC(CNCc2coc(-c3cccs3)n2)C1 (stereo not given) showed a Percent Effect of 3.28%. For CCOc1cc(CNC(=O)N2CCC(Cc3cnn(C)c3)C2)ccn1 (stereo not given), the Percent Effect was -2.52%. In the case of COCc1nc2cc(NCc3ccc(C)o3)ccc2o1, the Percent Effect is reported as 25.1%. Work on CNC(=O)NC(=O)CN1CCC(c2cccc(F)c2)C1 (stereo not given) yielded a Percent Effect of -0.433%. Work on CCNC(=O)Nc1ccc2c(ccn2CC(=O)N(CC)CC)c1 yielded a Percent Effect of -3.17%. COc1ccc(CNC2CCCN(Cc3noc(C)n3)C2)cc1F (stereo not given) gave a Percent Effect of 1.37%. Cc1cc(C)c2nc(CN3CCCC(c4cc[nH]n4)C3)cc(O)c2c1 (stereo not given) showed a Percent Effect of 4.05%. Compound Cc1ccccc1-n1ncc(C(=O)N2CCCC2c2cnn(C)c2)c1C (stereo not given) has a Percent Effect of 0.583%. CC(C)c1cc(NC(=O)CN2CCc3ccccc3C2)on1 showed a Percent Effect of -1%. Cc1nc(CN2CCN(C(=O)c3sccc3C3CC3)CC2)cs1 showed a Percent Effect of -4.27%. CC(C)C(=O)N1CCN(C(=O)c2cscn2)[C@H]2CS(=O)(=O)C[C@H]21 showed a Percent Effect of -8.33%. c1nc2c(c(-c3ccsc3)n1)CCN(Cc1ccoc1)CC2 showed a Percent Effect of 8.04%. With CCS(=O)(=O)N1CCC2(CC(=O)N(c3cccc(C)c3)C2)C1 (stereo not given) the Percent Effect was 2.82%. With CN(C)c1ccccc1C(=O)N1C[C@@H](CN2CCOCC2)[C@@H](CO)C1 the Percent Effect was -3.28%. O=C1CC(c2ccc(C(=O)O)cc2)c2ncn(-c3ccccc3)c2N1 (stereo not given) gave a Percent Effect of 19.5%. For O=C(CCC1CCCO1)NCc1ccnc(-n2cccn2)c1 (stereo not given), the Percent Effect was 7.84%. CC(=O)N1CCCn2nc(CNS(=O)(=O)N3CCCCCC3)cc2C1 showed a Percent Effect of -7.71%. Compound Cc1cc(C)cc(NS(=O)(=O)c2cc3c(c(C(=O)O)c2)OCCO3)c1 has a Percent Effect of 3.19%. For CCN(CC)Cc1ccc(C(=O)N2CCCCC2Cn2cccn2)o1 (stereo not given), the Percent Effect was 3.47%. CSCC(C)(O)CNC(=O)c1ccc(Br)cc1C (stereo not given) was tested, and the Percent Effect was -3.46%. Work on Cc1ncc(CN(C)CC2CCCN2c2cccnn2)s1 (stereo not given) yielded a Percent Effect of 3.27%. Compound O=C(Nc1cc(C(F)(F)F)c[nH]c1=O)c1ccco1 has a Percent Effect of -2.75%. Work on O=C(NCc1ccoc1)NC1CCCN(c2ncccn2)C1 (stereo not given) yielded a Percent Effect of -2.64%. COCc1cccc(CNCc2c(C)nn(C)c2N(C)C)c1 was tested, and the Percent Effect was 6.21%. In the case of CCOCC(O)CN1CCN(C(=O)c2ccnc(N(C)C)c2)CC1 (stereo not given), the Percent Effect is reported as -2.58%. In the case of CC1(C(=O)N2CCOCC2)CN(Cc2ccccn2)CCO1 (stereo not given), the Percent Effect is reported as 8.77%. With Nc1nccc(NCc2cc3n(n2)CCCN(C2CCCCC2)C3)n1 the Percent Effect was -6%.
